The record followed here is the supplement of paper PMC4022240.

Common to all, as to experiment: peptide microarray binding signal (635 nm), min-max normalized on array (fraction of array maximum); higher = stronger binding
What all share (conditions): peptide region: H3 5-17

In experiment [1] the target is T1, HaloTag-ATRX ADD domain (163-292).
T1 chain: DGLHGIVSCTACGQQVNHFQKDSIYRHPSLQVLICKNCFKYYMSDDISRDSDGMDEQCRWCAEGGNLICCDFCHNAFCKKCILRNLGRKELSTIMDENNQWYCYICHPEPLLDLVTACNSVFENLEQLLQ
The method, boiled down: (§1)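 For each library, binding signal was taken as the triplicate-spot mean intensity and then min-max scaled. Spots of histone 13-mer peptide–cellulose conjugates on nitrocellulose, printed in triplicate with a Cy3 tracer, were probed for 1 h at 4°C with either biotin-labelled HaloTag reader fusions (10 nM to 1 μM) and streptavidin-Alexa Fluor 647 or rabbit histone antibodies (1:10,000 to 1:2,000) and anti-rabbit Alexa 647. Readout at 635 nm came from an Axon GenePix 4000B.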

Experiment [2] addresses HaloTag-ING2 PHD (mouse Ing2 200-280). The method, boiled down: as §1
Experiment [3] deals with anti-H3K4me3 antibody ab8580. In short, it runs like this: as §1
Experiment [4] concerns the target anti-H3K9me3 antibody ab8898. In short, it runs like this: as §1
[5] abbreviates: peptide modifications: H3R8me2s H3K9me3, binder concentration: 1:2,000 dilution.
Where [6] appears, read: peptide modifications: H3R8me2s H3K9me3, binder concentration: 1:10,000 dilution.
Setting [7] is: peptide modifications: H3R8me2s H3T11ph, binder concentration: 1:2,000 dilution.
The mark [8] stands for this setting: peptide modifications: H3R8me2s H3T11ph, binder concentration: 1:10,000 dilution.
Where [9] appears, read: peptide modifications: H3R8me2s H3K9me1, binder concentration: 1:2,000 dilution.
The mark [10] stands for this setting: peptide modifications: H3R8me2s H3K9me1, binder concentration: 1:10,000 dilution.
Where [11] appears, read: peptide modifications: H3S10ph H3K14me2, binder concentration: 1:2,000 dilution.
Where [12] appears, read: peptide modifications: H3S10ph H3K14me2, binder concentration: 1:10,000 dilution.
[13] abbreviates: peptide modifications: H3R8me2s H3K9me2, binder concentration: 1:2,000 dilution.
[14] abbreviates: peptide modifications: H3R8me2s H3K9me2, binder concentration: 1:10,000 dilution.

± gives the standard deviation.

Take QTARKSTGGKAPR [H3 5-17 Q T A Rme2s Kme3 S T G G K A P R]: the “peptide microarray binding signal” value in experiment [1] (peptide modifications: H3R8me2s H3K9me3, binder concentration: 50 nM) came to 0.00251 ± 0.00011; in experiment [1] (peptide modifications: H3R8me2s H3K9me3, binder concentration: 500 nM) it was 0.00471 ± 9.5e-05; in experiment [2] (peptide modifications: H3R8me2s H3K9me3, binder concentration: 10 nM), 0.00979 ± 0.00031; in experiment [2] (peptide modifications: H3R8me2s H3K9me3, binder concentration: 100 nM), 0.0103 ± 0.00024; in experiment [3] (setting [5]) it was 0.0199 ± 0.0017; in experiment [3] (setting [6]), 0.0138 ± 0.0027. Also, the entries for the “peptide microarray binding signal” value in experiment [4] (setting [5]) and in experiment [4] (setting [6]) were 0.094 ± 0.0025 and 0.0691 ± 0.0084, respectively.

In the case of QTARKSTGGKAPR [H3 5-17 Q T A Rme2s K S Tph G G K A P R], the “peptide microarray binding signal” value in experiment [1] (peptide modifications: H3R8me2s H3T11ph, binder concentration: 50 nM) is 0.00458 ± 6e-05; in experiment [1] (peptide modifications: H3R8me2s H3T11ph, binder concentration: 500 nM), 0.0138 ± 0.0057; in experiment [2] (peptide modifications: H3R8me2s H3T11ph, binder concentration: 10 nM), 0.0277 ± 0.00076; in experiment [2] (peptide modifications: H3R8me2s H3T11ph, binder concentration: 100 nM), 0.0321 ± 0.004; in experiment [3] (setting [7]), 0.0081 ± 0.0027; in experiment [3] (setting [8]), 0.00474 ± 0.00064. In addition, the figures for the “peptide microarray binding signal” value in experiment [4] (setting [7]) and in experiment [4] (setting [8]) were 0.00136 ± 0.00012 and 0.001441 ± 1.4e-05, respectively.

As for QTARKSTGGKAPR [H3 5-17 Q T A Rme2s Kme S T G G K A P R], the “peptide microarray binding signal” value was found to be 0.0141 ± 0.0025 in experiment [1] (peptide modifications: H3R8me2s H3K9me1, binder concentration: 50 nM); 0.0312 ± 0.016 in experiment [1] (peptide modifications: H3R8me2s H3K9me1, binder concentration: 500 nM); 0.0334 ± 0.0012 in experiment [2] (peptide modifications: H3R8me2s H3K9me1, binder concentration: 10 nM); 0.0522 ± 0.0014 in experiment [2] (peptide modifications: H3R8me2s H3K9me1, binder concentration: 100 nM); 0.0185 ± 0.0025 in experiment [3] (setting [9]); 0.0237 ± 0.00078 in experiment [3] (setting [10]). In addition, the “peptide microarray binding signal” value in experiment [4] (setting [9]) was determined as 0.0146 ± 0.0028; in experiment [4] (setting [10]), 0.0153 ± 0.0016.

For QTARKSTGGKAPR [H3 5-17 Q T A R K Sph T G G Kme2 A P R], the “peptide microarray binding signal” value is 0.0068 ± 0.00015 in experiment [1] (peptide modifications: H3S10ph H3K14me2, binder concentration: 50 nM); 0.015 ± 0.00086 in experiment [1] (peptide modifications: H3S10ph H3K14me2, binder concentration: 500 nM); 0.00597 ± 0.00047 in experiment [2] (peptide modifications: H3S10ph H3K14me2, binder concentration: 10 nM); 0.0125 ± 0.0027 in experiment [2] (peptide modifications: H3S10ph H3K14me2, binder concentration: 100 nM); 0.00874 ± 0.00064 in experiment [3] (setting [11]); 0.0077 ± 0.0015 in experiment [3] (setting [12]). In addition, the “peptide microarray binding signal” value in experiment [4] (setting [11]) is 0.00565 ± 0.00062; in experiment [4] (setting [12]), 0.00294 ± 0.00015.

On to QTARKSTGGKAPR [H3 5-17 Q T A Rme2s Kme2 S T G G K A P R], for which the “peptide microarray binding signal” value in experiment [1] (peptide modifications: H3R8me2s H3K9me2, binder concentration: 50 nM) was 0.00545 ± 0.0001; in experiment [1] (peptide modifications: H3R8me2s H3K9me2, binder concentration: 500 nM) it was 0.00886 ± 0.00071; in experiment [2] (peptide modifications: H3R8me2s H3K9me2, binder concentration: 10 nM), 0.0168 ± 0.00063; in experiment [2] (peptide modifications: H3R8me2s H3K9me2, binder concentration: 100 nM), 0.0228 ± 0.0012; in experiment [3] (setting [13]) it was 0.0112 ± 0.0011; in experiment [3] (setting [14]) it was 0.0122 ± 0.002. The “peptide microarray binding signal” value in experiment [4] (setting [13]) is 0.0214 ± 0.0029; in experiment [4] (setting [14]), 0.0131 ± 0.00022.
